Screening results as filed in PubChem.
An excerpt weighted towards active compounds, which were near 4.8% of everything screened.
DAX1 inh-1 = inhibits human nuclear receptor DAX1; P51843; HEK293 Gal4-DAX1 luciferase reporter, luminescence; inhibition, % at 6.75 µM; hit rate 0.99% among 340,000;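 active = inhibition above the mean over all tested compounds plus 3 SD, cut at about 4.2% in these data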;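 note: 0% = DAX1-transfected cells with DMSO and 100% = empty-vector control cells with DMSO; inhibition shows as a rise in luminescence from relieved DAX1 repression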
Target sequence (P51843 207-470 limits assumed): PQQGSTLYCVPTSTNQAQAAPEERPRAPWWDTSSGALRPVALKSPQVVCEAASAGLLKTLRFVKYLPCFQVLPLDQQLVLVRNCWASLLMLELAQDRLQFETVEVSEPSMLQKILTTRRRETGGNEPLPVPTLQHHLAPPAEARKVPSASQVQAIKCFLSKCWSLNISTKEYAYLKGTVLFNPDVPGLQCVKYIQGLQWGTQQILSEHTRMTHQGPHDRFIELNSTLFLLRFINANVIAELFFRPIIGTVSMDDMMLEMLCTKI
SMARCA2 act = SMARCA2 function activation, primary screen | MG213 cells, MMTV-luciferase reporter, dexamethasone, overnight | hit rate 1% among 370,000 | activation, % at 9.1 µM; in the data active = activation above about 7.8%;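 note: 0% = vehicle wells and 100% = reference activator wells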
hcDAF-12 act = activators of H. contortus DAF-12 nuclear receptor. HEK293 hcDAF-12 lit1-tk-luc reporter, luminescence; 0% DMSO, 100% Δ7-dafachronic acid. activation, % at 6.8 µM. hit rate 1.4% among 370,000;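 active = activation above the mean of all tested compounds plus 3 SD, cut at about 5.5% in these data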;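 note: 100% = response to 3 µM Δ7-dafachronic acid high control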
DAX1 inh-2 = DAX1 (NR0B1) inhibition, primary screen; AID 652010; HEK293T StAR-luciferase reporter, SF-1/DAX-1 repression relief; hit rate 1.1% among 370,000; inhibition, % at 6.8 µM;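 active = inhibition above the mean over all tested compounds plus 3 SD, cut at about 3.6% in these data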;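 note: 0% = DAX-1 cells with DMSO and 100% = cells lacking DAX-1 with DMSO; higher inhibition means more luminescence from relief of DAX-1 repression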
hgDAF-12 ag = activates the H. glycines DAF-12 receptor ligand-binding domain; HEK293 GAL4-hgDAF12 UAS-luciferase reporter, agonist luminescence; normalized to butyrate control; hit rate 1.8% among 370,000; activation, % at 6.8 µM;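 active = activation above a cutoff set at the mean of all screened compounds plus 3 SD, cut at about 10% in these data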;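 note: 0% = DMSO wells and 100% = sodium butyrate wells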
ssDAF12 agonist = activates DAF-12 receptor from parasite S. stercoralis; activation, % at 6.8 µM; HEK293 ssDAF-12/GRIP1 lit1-tk-luc reporter, luminescence; % of 3 µM dafachronic acid response; hit rate 1% among 370,000;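 active = activation above the mean over all tested compounds plus 3 SD, cut at about 0.9% in these data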;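 note: 0% = DMSO-only wells and 100% = 3 µM delta7-dafachronic acid wells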
SMARCA2 conf = confirmation of SMARCA2 (BRM) function activators | shares compounds with SMARCA2 act | activation, % at 9.1 µM | MG213 cells, MMTV-luciferase with dexamethasone, luminescence, overnight; MG213 cells expressing E1A, Rb sequestered; DMSO wells 0%, reference activator 100% | hit rate 30% among 3,500;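 active = activation above its plate's cutoff, the mean activation of tested wells plus 3 SD, cut at about 7.9% in these data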
GAL4-VP16 Luc = GAL4-VP16 reporter activation counter-screen. AID 686939. hit rate 41% among 3,500. shares compounds with SMARCA2 act. activation, % at 9.1 µM. HEK293 GAL4-VP16 pG5luc reporter, luciferase luminescence; scaled: DMSO wells 0%, SAHA wells 100%;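 active = activation above the solvent-only control well mean plus 3 SD, averaged across control plates, cut at about 5.2% in these data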
The depositor's hits bear a star; nt = no result shown.

SMILES	DAX1 inh-1	SMARCA2 act	hcDAF-12 act	DAX1 inh-2	hgDAF-12 ag	ssDAF12 agonist	SMARCA2 conf	GAL4-VP16 Luc
NS(=O)(=O)c1ccc(N=Nc2c(O)ccc3ccccc23)cc1	-2.1	8.8*	-3.1	-2.4	-3.9	-2.7	-0.2	2.9
O=C(CN1C(=O)CCSc2ccccc21)Nc1cccc(Cl)c1F	nt	-4.4	-1.0	-1.2	0.0	-1.7	nt	nt
COC(=O)[C@]12C[C@H](CC(=O)N3CCC(c4ccccc4)CC3)C(=O)N(Cc3ccco3)C1=C[C@H](C1CCCC1)O[C@@H]2C	nt	-4.0	-2.4	-0.8	-1.1	-1.9	nt	nt
c1ccc(CN2CCN(c3cnc4ccccc4n3)CC2)cc1	1.8	6.9	1.5	-0.7	4.9	-0.8	nt	nt
COc1ccc(C2CC(c3ccc(OC)c(OC)c3)=NN2C(=O)c2ccccc2)cc1 (configuration not stated)	0.0	13.3*	-0.9	-0.4	-1.2	-1.6	12.5*	3.1
Cc1cccc(CN2C(=O)/C(=C\c3ccc(C(=O)NCCCN4CCN(C)CC4)cc3)Oc3ccccc32)c1	-0.9	8.5*	0.1	-1.6	-0.9	-1.4	11.6*	-1.2
CCOCCn1c(CN2CCCCC2)nc2c1c(=O)n(C)c(=O)n2C	0.9	8.1*	0.7	0.7	0.9	-1.6	0.4	-0.3
CCOC(=O)C1CCCN(C(=O)c2ccc(OC)cc2OC)CC1 (configuration not stated)	nt	10.3*	2.4	-0.1	0.9	-1.6	0.8	-0.5
O=C(Cn1cccn1)c1ccccc1	-1.3	1.7	-0.3	0.9	-1.2	-1.2	nt	nt
Cc1cc(C)nc(SCC(=O)Oc2ccc3oc(=O)cc(C)c3c2)n1	0.6	1.0	-0.2	0.4	6.4	-0.5	nt	nt
CCOC(=O)c1sc(NC(=O)CCN2CCN(C)CC2)c(C(=O)OCC)c1C	-0.9	8.4*	-2.3	-1.0	-0.5	-2.2	1.8	-0.2
COc1cccc(CNS(=O)(=O)c2c(C(=O)N3CCCCCC3)c(C)n(C)c2C)c1	1.2	9.8*	0.8	0.4	-0.5	-0.8	0.1	-0.7
O=C(COc1ccc(Br)cc1Cl)NC(=O)NC1CCCC1	0.7	4.4	1.7	2.0	10.2	0.1	nt	nt
CCc1nnc(NS(=O)(=O)c2ccc(N3C(=O)c4ccccc4C3=O)cc2)s1	2.2	10.6*	1.1	-0.4	-0.6	-0.4	-2.4	2.2
CN1CCN(c2ccc(NC(=O)CSc3ccccc3)cc2F)CC1	5.3*	8.1*	3.5	2.7	10.6*	-0.3	7.5	8.6*
CCN(CC)c1nc(C)nc2c1sc(=S)n2C	0.3	-1.6	-1.9	-1.0	-2.5	-1.8	nt	nt
COc1cc2c(C#CCCO)c(-c3ccsc3)oc(=O)c2cc1OC	-3.5	9.3*	-3.1	-1.2	-4.8	-2.0	11.0*	1.9
CSc1ncccc1C(=O)Nc1cc(C)ccn1	0.2	2.0	0.1	0.3	-0.6	-0.6	nt	nt
COc1cccc(CNC(=O)[C@H]2CCCN2C(=O)[C@H]2CCCN2C(=O)c2ccc(F)c(C(F)(F)F)c2)c1	nt	-2.1	-1.1	-0.2	-1.0	-1.2	nt	nt
COCCN(CC(=O)Nc1cccc(C)c1C)C(=O)c1ccc2ccccc2n1	0.1	9.0*	3.5	1.7	5.7	0.2	6.4	2.3
CCOC(=O)[C@]12CCCCC/C=C\1N(Cc1ccc(OC)cc1)C(=O)[C@H]2CC(=O)NCc1cccc(C(F)(F)F)c1	nt	-1.3	-0.3	0.1	-1.1	-1.7	nt	nt
Cc1cccc(C)c1NC(=O)CNC(=O)Cc1c[nH]c2ccccc12	0.8	-3.0	4.1	0.8	2.3	0.6	nt	nt
Cc1cc(C)cc(OCC(=O)Nc2cccc(-c3nc4ncccc4o3)c2)c1	0.4	8.6*	2.6	0.4	-1.0	-1.6	-0.7	1.5
CCn1c(SCC(=O)Nc2cccc3ccccc23)nnc1-c1cccs1	nt	-6.2	-1.4	-1.5	1.6	-1.3	nt	nt
COc1ccc(F)cc1-c1cc(C(=O)Nc2cccnc2)[nH]n1	nt	-0.2	-1.2	2.3	7.7	-1.3	nt	nt
SMILES	DAX1 inh-1	SMARCA2 act	hcDAF-12 act	DAX1 inh-2	hgDAF-12 ag	ssDAF12 agonist	SMARCA2 conf	GAL4-VP16 Luc
COc1ccc(CCNC(=O)COc2ccc3c(C)cc(=O)oc3c2)cc1	-1.1	2.6	1.3	-0.3	3.9	-0.7	nt	nt
Cc1ccc(CNC(=O)Cc2csc(Nc3nc(=S)[nH]c4ccccc34)n2)cc1	nt	-2.1	5.1	0.5	2.5	-0.1	nt	nt
CCN(CC)S(=O)(=O)c1cc(C(=O)OCC(=O)NC2CCCc3ccccc32)ccc1C (configuration not stated)	-0.2	11.1*	0.1	-0.1	-2.9	-0.9	-2.5	-1.0
COc1cccc(-c2cc(C(=O)NCc3ccco3)no2)c1	-0.1	8.4*	2.1	2.2	9.0	-0.8	6.7	11.2*
CCCC(C)NC(=O)CN(Cc1ccco1)S(=O)(=O)c1ccccc1 (configuration not stated)	-0.1	14.8*	-1.1	-0.7	0.8	-0.9	-3.6	-0.8
CCOc1cc(C(=O)NCCCNC(=O)c2cc(OCC)c(OCC)c(OCC)c2)cc(OCC)c1OCC	-0.9	3.5	-2.3	-0.2	-0.1	-1.7	nt	nt
S=c1nccc(-c2ccc(Cl)cc2)[nH]1	nt	8.1*	-2.6	0.3	-1.0	-1.7	-1.5	3.1
CCOC(=O)CSc1cccc2cccnc12	0.1	9.4*	-1.0	-1.4	-4.0	-1.3	-8.7	1.1
C=C(c1ccc(OC)cc1)c1ccc(OC)cc1	0.8	9.3*	0.9	0.4	1.2	-1.1	2.0	2.1
CCC(=O)N/C(N)=N/c1nc(C)c2cc(OC)ccc2n1	2.1	18.4*	4.2	3.2	9.1	0.1	34.9*	13.5*
Cc1occc1C(=O)Nc1ccc(Br)cc1F	1.9	10.4*	1.9	0.8	11.7*	-0.4	16.1*	10.0*
Cc1ccc(CN2CC(N3CCN(CCO)CC3)CS2(=O)=O)cc1 (configuration not stated)	nt	-3.8	0.6	0.1	0.5	-1.1	nt	nt
CCOC(=O)CC(=O)Nc1nc2ccccc2s1	-0.3	1.5	0.0	0.0	1.9	-0.8	nt	nt
COc1ccc(CCNC(=O)c2cc3c(=O)n4ccccc4nc3n(C3CCCCC3)c2=N)cc1	1.1	1.8	-0.1	-4.0	0.7	-1.3	nt	nt
